Measured values published in PubChem BioAssay.
The source made the active and inactive calls. Unless noted, the rule behind the calls is not given here.

Columns and labels:
[1] = compounds binding Alexa647 anti-His antibody – biochemical, small-molecule microarray, 635 nm fluorescence, artefact control for SMM control protein annotation, primary screen (AID 1128); settings: higher = more signal;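 note: score merges feature fluorescence with signal-to-noise for each printed compound spot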
[2] = system: Human papillomavirus type 1a E7 protein (residues 1-88); assay: HPV1a E7 small-molecule binders, primary screen, biochemical, small-molecule microarray, residues 1-88, 635 nm (AID 1129); settings: small-molecule microarray binding, fluorescence 635 nm; higher = more signal
[3] = target: Focal adhesion kinase 1 (Homo sapiens) (UniProt Q05397); assay: PTK2 protein binding on printed compound slides – biochemical, small-molecule microarray, 635/667 nm fluorescence, BSA, DTT, primary screen (AID 1130); settings: 635 nm fluorescence, higher = more signal;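 note: composite of spot emission at 667 nm and signal to noise over triplicate slides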
[4] = system: Fibrinogen (Alexa647-labelled); assay: Alexa647-fibrinogen binding to printed small molecules – biochemical, small-molecule microarray, 635/667 nm fluorescence, artefact control for SMM control-protein annotation, profiling panel (AID 1131); settings: fibrinogen-A647 binding fluorescence, higher = more signal;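 note: z-score merges 667 nm fluorescence with per-spot signal-to-noise over triplicate slides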
[5] = target: Follistatin (Homo sapiens) (UniProt P19883); assay: FST protein binding to printed compounds – biochemical, small-molecule microarray, 635/667 nm fluorescence, primary screen (AID 1132); settings: 635 nm fluorescence, higher = more signal
[6] = target: Fibroblast growth factor 2 (Homo sapiens) (UniProt P09038); assay: basic fibroblast growth factor binding to printed compounds – biochemical, small-molecule microarray, 635/667 nm fluorescence, primary screen (AID 1133); settings: FGF2, fluorescence 635/667, higher = more signal
[7] = JC-1 mitochondrial potential readout, lung cancer cells – cell-based, A549, JC-1 fluorescence, basal, 24 h, 100 nL, profiling panel (AID 1138); settings: higher = more signal;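 note: A549 lung adenocarcinoma cells under basal conditions with no added stimulus; test concentration not given here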
Lefty1 = Lefty1 protein binding to printed compounds – biochemical, small-molecule microarray, 635/667 nm fluorescence, primary screen (AID 1139); settings: fluorescence 635/667, higher = more signal
[8] = system: wheat germ agglutinin (Triticum aestivum), Alexa647-labelled; assay: Alexa647-WGA lectin binding to printed small molecules – biochemical, small-molecule microarray, 635/667 nm fluorescence, artefact control for SMM control-protein annotation, profiling panel (AID 1140); settings: WGA-A647 binding, 635 nm fluorescence, higher = more signal;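 note: score merges 667 nm feature emission with signal to noise over triplicate slides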
[9] = target: Luciferin 4-monooxygenase (Photinus pyralis) (UniProt P08659); assay: inhibition of purified Photinus pyralis luciferase – biochemical, luminescence, purified enzyme, 2006 set, primary screen (AID 1141); settings: purified firefly luciferase, SteadyGlo luminescence, 30 min; higher = more signal, called active from +8 up or from −8 down;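 note: cell-free assay with purified firefly luciferase at 100 ng per well in PBS; test concentration not given here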
[10] = system: Wnt5a (protein binding on small-molecule microarray); assay: small molecules binding Wnt5a protein – biophysical, small-molecule microarray, 635/667 nm fluorescence, primary screen (AID 1142); settings: 635 nm fluorescence, higher = more signal;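 note: fluorescence read at 667 nm with signal to noise per printed feature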
[11] = ATP-based viability of Huh7 replicon cells – cell-based, CellTiter-Glo luminescence, basal, 48 h, cytotoxicity control for HCV replication inhibitor project, primary screen (AID 1143); settings: higher = more signal, called active from +8 up or from −8 down;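 note: Huh7 hepatoma cells carrying a hepatitis C replication reporter with no stimulus; test concentration not given here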
[12] = Pseudomonas biofilm growth suppression – PAO1 strain, BacTiter-Glo luminescence, LB-PBS, primary screen (AID 1144); settings: P. aeruginosa PAO1 biofilm, 12 h, higher = more signal
[13] = basal CRE-LacZ reporter activity in PC12 – cell-based, unstimulated, primary screen (AID 1145); settings: no forskolin, luminescence, 4.5 h, higher = more signal, called active from +8 up or from −8 down
[14] = forskolin-driven CRE-LacZ activity in PC12 – cell-based, CRE-LacZ reporter, forskolin-stimulated, primary screen (AID 1146); settings: luminescence, 4.5 h, higher = more signal, called active from +8 up or from −8 down;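 note: PC12 cells with 6xCRE LacZ reporter stimulated by forskolin 10 µM; beta-galactosidase reporter signal reflecting CREB driven transcription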
[15] = target: Streptavidin (Streptomyces avidinii) (UniProt P22629); assay: compounds binding control protein streptavidin – biophysical, small-molecule microarray, 635/667 nm fluorescence, artefact control for SMM compound annotation, primary screen (AID 1147); settings: higher = more signal;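 note: signal reflects streptavidin binding to arrayed compounds as a control protein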
[16] = probe aInhba binding on compound microarray – biochemical, small-molecule microarray, 635/667 nm fluorescence, primary screen (AID 1148); settings: higher = more signal;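 note: score merges 667nm spot fluorescence with signal-to-noise for antibody binding to printed compounds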
Torsin-1A (Homo sapiens) [17] = target: Torsin-1A (Homo sapiens) (UniProt O14656); assay: TOR1A wild-type binding on microarray – cell lysate, small-molecule microarray, lysate, 635/667 nm, primary screen (AID 1149); settings: COS7 hTOR1A-WT lysate, 635 nm fluorescence, higher = more signal
Torsin-1A (Homo sapiens) [18] = target: Torsin-1A (Homo sapiens) (UniProt O14656); assay: torsin A mutant lysate binding on microarrays – cell lysate, small-molecule microarray, COS7 lysate, 635/667 nm fluorescence, primary screen (AID 1150); settings: COS7 hTOR1A mutant lysate, 635 nm fluorescence, higher = more signal;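 note: score pools 667 nm emission and signal to noise measuring lysate protein binding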
[19] = system: Sonic hedgehog protein (Shh); assay: Sonic hedgehog microarray binding compounds – biochemical, small-molecule microarray, 635/667 nm fluorescence, primary screen (AID 1151); settings: 635 nm fluorescence, higher = more signal;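 note: Shh protein binding to compounds spotted on small-molecule microarray slides; score combines spot fluorescence intensity with signal-to-noise across triplicate slides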

Sequence of Streptavidin (Streptomyces avidinii) (P22629 whole entry, looked up): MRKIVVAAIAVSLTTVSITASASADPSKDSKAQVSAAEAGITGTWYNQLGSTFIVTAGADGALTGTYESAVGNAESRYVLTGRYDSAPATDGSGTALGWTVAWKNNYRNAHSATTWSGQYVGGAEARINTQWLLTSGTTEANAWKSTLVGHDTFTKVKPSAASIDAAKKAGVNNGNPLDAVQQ
Sequence of Fibroblast growth factor 2 (Homo sapiens) (P09038 whole entry, looked up): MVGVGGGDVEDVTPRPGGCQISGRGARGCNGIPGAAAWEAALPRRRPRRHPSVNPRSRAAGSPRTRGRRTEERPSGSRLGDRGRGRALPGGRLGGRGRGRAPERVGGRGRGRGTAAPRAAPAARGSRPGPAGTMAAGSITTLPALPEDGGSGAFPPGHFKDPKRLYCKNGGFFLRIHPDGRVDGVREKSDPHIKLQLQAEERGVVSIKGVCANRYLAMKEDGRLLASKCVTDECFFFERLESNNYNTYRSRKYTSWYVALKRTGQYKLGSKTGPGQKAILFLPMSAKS
Sequence of Luciferin 4-monooxygenase (Photinus pyralis) (P08659 whole entry, looked up): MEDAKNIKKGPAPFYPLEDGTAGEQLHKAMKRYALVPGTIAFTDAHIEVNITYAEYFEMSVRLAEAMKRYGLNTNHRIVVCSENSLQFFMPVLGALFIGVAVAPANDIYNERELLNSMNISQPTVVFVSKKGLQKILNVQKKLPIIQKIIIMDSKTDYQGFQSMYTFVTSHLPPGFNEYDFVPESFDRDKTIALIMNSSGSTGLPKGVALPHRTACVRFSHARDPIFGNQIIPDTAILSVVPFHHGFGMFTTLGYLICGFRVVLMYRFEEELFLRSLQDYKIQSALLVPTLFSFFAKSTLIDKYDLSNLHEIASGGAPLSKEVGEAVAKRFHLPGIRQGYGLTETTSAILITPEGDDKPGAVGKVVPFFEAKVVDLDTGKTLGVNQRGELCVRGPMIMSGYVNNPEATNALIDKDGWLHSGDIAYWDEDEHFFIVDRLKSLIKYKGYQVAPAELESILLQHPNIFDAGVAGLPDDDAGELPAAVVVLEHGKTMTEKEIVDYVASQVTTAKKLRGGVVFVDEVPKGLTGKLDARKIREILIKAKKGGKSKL
Sequence of Torsin-1A (Homo sapiens) (O14656 whole entry, looked up): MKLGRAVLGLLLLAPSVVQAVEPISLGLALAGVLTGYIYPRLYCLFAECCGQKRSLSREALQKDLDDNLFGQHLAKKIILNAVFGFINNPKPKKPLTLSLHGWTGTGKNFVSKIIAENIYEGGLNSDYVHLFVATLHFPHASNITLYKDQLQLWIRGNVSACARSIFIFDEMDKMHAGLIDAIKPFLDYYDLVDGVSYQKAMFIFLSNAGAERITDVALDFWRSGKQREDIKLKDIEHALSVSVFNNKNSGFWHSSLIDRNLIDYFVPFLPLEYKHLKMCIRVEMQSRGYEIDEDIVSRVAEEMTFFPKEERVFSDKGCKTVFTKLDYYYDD
Sequence of Focal adhesion kinase 1 (Homo sapiens) (Q05397 whole entry, looked up): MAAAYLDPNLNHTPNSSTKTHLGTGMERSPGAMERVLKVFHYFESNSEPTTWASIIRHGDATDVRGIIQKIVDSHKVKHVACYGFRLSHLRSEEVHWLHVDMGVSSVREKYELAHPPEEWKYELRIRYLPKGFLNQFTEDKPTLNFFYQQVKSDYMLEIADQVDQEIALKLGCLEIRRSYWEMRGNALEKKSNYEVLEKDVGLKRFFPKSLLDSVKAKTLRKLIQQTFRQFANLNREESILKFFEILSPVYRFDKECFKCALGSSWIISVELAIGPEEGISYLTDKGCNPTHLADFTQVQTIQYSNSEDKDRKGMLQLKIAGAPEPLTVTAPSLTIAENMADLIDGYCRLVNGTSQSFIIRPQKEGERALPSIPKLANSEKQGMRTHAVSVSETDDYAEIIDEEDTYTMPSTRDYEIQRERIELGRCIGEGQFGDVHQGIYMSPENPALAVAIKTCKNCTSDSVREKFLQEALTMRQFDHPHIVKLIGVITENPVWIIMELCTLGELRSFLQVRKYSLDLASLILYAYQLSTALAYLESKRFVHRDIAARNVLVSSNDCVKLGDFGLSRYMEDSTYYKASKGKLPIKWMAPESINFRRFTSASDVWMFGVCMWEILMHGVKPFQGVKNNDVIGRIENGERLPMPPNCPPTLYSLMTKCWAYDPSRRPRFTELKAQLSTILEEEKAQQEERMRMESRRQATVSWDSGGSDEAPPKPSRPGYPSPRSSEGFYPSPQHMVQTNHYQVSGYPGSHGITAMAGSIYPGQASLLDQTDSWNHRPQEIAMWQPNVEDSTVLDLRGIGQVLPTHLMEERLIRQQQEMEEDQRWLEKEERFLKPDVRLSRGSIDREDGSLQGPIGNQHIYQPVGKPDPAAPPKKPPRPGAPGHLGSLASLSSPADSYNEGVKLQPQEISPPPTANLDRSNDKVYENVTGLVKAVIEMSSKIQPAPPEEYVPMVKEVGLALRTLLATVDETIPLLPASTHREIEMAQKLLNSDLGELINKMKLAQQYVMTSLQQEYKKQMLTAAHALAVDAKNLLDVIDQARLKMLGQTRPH
Sequence of Follistatin (Homo sapiens) (P19883 whole entry, looked up): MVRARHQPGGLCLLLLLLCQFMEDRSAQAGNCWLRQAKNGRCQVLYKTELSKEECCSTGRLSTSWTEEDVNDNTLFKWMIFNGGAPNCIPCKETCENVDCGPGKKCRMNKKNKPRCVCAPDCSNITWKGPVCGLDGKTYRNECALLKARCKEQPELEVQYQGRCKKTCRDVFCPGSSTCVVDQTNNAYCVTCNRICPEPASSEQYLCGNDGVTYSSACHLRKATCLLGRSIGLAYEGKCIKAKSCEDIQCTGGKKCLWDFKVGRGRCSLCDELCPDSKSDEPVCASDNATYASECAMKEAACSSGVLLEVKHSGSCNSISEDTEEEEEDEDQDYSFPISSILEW

Compound | composite z-score [1] | composite z-score [2] | composite z-score [3] | composite z-score [4] | composite z-score [5] | composite z-score [6] | z-score [7] | composite z-score (Lefty1) | composite z-score [8] | z-score [9] | composite z-score [10] | z-score [11] | z-score [12] | z-score [13] | z-score [14] | composite z-score [15] | composite z-score [16] | composite z-score (Torsin-1A (Homo sapiens) [17]) | composite z-score (Torsin-1A (Homo sapiens) [18]) | composite z-score [19]
CCOC(=O)C1=CCC(c2ccccc2)N(S(=O)(=O)c2ccc([N+](=O)[O-])cc2)C1 (stereo not given) | 0.927 | 1.12 | 0.2 | -0.773 | 0.0227 | -0.169 | 0.0562 | -0.111 | 0.599 | 0.864 (inactive) | -0.206 | -3.61 (inactive) | 0.697 (inactive) | 1.23 (inactive) | -0.536 (inactive) | 0.108 | -0.128 | 0.331 | 0.458 | 0.188
COc1ccc(C(O)C2C=CC3C(=O)N(c4ccccc4)C(=O)C3N2Nc2ccccc2)cc1 (stereo not given) | 0.85 | 1.08 | 0.72 | 1.01 | 0.955 | 0.0088 | 0.204 | 0.817 | 1.1 | -0.182 (inactive) | 0.256 | -0.0351 (inactive) | -0.0851 (inactive) | 0.426 (inactive) | -0.356 (inactive) | 0.571 | 0.105 | -0.109 | 0.692 | 0.393
C=CCNC(=O)[C@H]1[C@@H]2C(=O)O[C@@H](c3ccccc3)[C@@H](c3ccccc3)N2[C@@H](c2ccc(OCCO)cc2)[C@]12C(=O)N(C(=O)OCCOC)c1ccc(C#Cc3ccc(OC)cc3)cc12 | 1.25 | 1.15 | 0.0069 | 0.904 | 1.22 | 0.714 | -1.59 | 0.544 | 0.719 | -1.51 (inactive) | 0.209 | -5.38 (inactive) | 0.054 (inactive) | -1.43 (inactive) | -0.857 (inactive) | 0.51 | 0.152 | 0.563 | 0.86 | 1.72
CCOC(=O)C1=C[C@@H](C(C)(C)C)N(S(=O)(=O)c2ccc(C)cc2)[C@H]1c1ccc(C)cc1 | 0.505 | 1.16 | -0.115 | 0.958 | 1.29 | 0.949 | 4.52 | 1.12 | 0.764 | 0.715 (inactive) | 0.514 | -5 (inactive) | 0.311 (inactive) | -0.0137 (inactive) | -0.1 (inactive) | 1.35 | 0.0857 | 0.392 | 0.361 | 1.7
CCOC(=O)C[C@H]1[C@H](OC(=O)c2ccc(-c3ccccc3)cc2)[C@@H](NC(=O)Cc2ccc(OC)cc2)c2cc(OCCCO)ccc2N1C(=O)Cc1ccc(OC)cc1 | -0.871 | -0.0151 | 0.0348 | 0.15 | 0.0322 | -0.0269 | 1.94 | -0.289 | 0.175 | -0.754 (inactive) | -0.0129 | 0.247 (inactive) | 0.00724 (inactive) | 0.773 (inactive) | -0.834 (inactive) | -0.0417 | -0.128 | -0.305 | 0.0922 | -0.259
C=CCC(OC(C)=O)[C@@H]1[C@@H](N(Cc2ccc(-c3cccc(C(F)(F)F)c3)o2)C(=O)Cc2ccc(OC)cc2)c2cc(OCCCO)ccc2N1C(=O)Cc1ccc2ccccc2c1 (stereo not given in full) | 0.083 | -1.39 | -0.368 | 0.226 | 0.131 | -0.501 | -0.451 | -0.27 | -0.0571 | 0.149 (inactive) | -0.19 | -1.58 (inactive) | -0.787 (inactive) | 0.134 (inactive) | 0.376 (inactive) | -0.679 | -0.238 | -1.96 | -1.85 | 0.0678
C=C(C)C1CCC(C(O)C2C=CC3C(=O)N(C)C(=O)C3N2Nc2cc(OC)c(OC)c(OC)c2)CC1 (stereo not given) | 1.23 | 1.24 | 0.573 | 0.723 | 1.31 | 0.425 | 0.444 | 0.677 | 0.504 | -1.07 (inactive) | 0.109 | 0.454 (inactive) | 0.253 (inactive) | 0.243 (inactive) | 0.516 (inactive) | 0.889 | 0.222 | -0.0834 | 0.44 | 1.11
CC(C)CNC(=O)[C@@H]1c2ccccc2C(=O)N(C2CCCCC2)[C@H]1c1ccc(CO)cc1 | 0.978 | 0.589 | -0.292 | -0.467 | 0.196 | -0.184 | 1.83 | -0.991 | -0.321 | -1.66 (inactive) | -0.141 | -2.94 (inactive) | -0.466 (inactive) | -0.179 (inactive) | -1.55 (inactive) | -0.285 | -0.101 | 0.146 | -0.0175 | -0.242
CC(CO)N1C(=O)[C@@H]2[C@H]3C(=O)OCC=C[C@H]3OC23C=CCN(c2ccc(Cl)cc2)C(=O)[C@@H]13 (stereo not given in full) | -0.715 | -1.39 | 0.0657 | -2.3 | -2.57 | -1.07 | 1.18 | -2.1 | -1.81 | -0.619 (inactive) | -0.691 | 0.359 (inactive) | 2.78 (inactive) | 0.866 (inactive) | 0.154 (inactive) | -2.13 | -0.26 | -2.73 | -2.95 | -0.721
CCCNC(=O)[C@@]1(C)c2ccccc2C(=O)N(Cc2ccccc2)[C@H]1c1ccc(CO)cc1 | 1.8 | 0.0323 | 1.28 | -0.872 | -0.571 | -0.258 | 1.03 | -0.975 | -0.231 | -1.18 (inactive) | -0.15 | -0.535 (inactive) | 0.62 (inactive) | 0.0924 (inactive) | -0.163 (inactive) | -1 | 0.101 | -0.102 | -1.96 | -0.203
